Source: PubChem (Sanford-Burnham Center for Chemical Genomics)
The list is not random: actives were taken first. Their share in the collection is about 4%.
Peg3 prom inh-1: reduces Peg3 promoter-driven luciferase expression in HeLa. HeLa PEG-Prom luciferase reporter, luminescence, overnight. inhibition, % at 20 µM. 360,000 compounds, 1.7% hits. AID 588405;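 active means inhibition of at least 50% at 20 µM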
CF NFkB block: cystic fibrosis NF-kB activation inhibition; AID 588850; inhibition, % at 5 µM; 360,000 compounds, 0.86% hits; KKLEB NF-kB-GFP reporter, PAF-induced, GFP fluorescence overnight;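 active means at least 50% inhibition at 5 µM, scaled per plate between neutral and stimulator controls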;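 further: PAF is a Pseudomonas aeruginosa culture filtrate used as stimulus; plate controls were PAF-stimulated DMSO wells for no effect and unstimulated DMSO wells for full effect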
TWEAK-Fn14 inh: inhibitors of TWEAK-Fn14 interaction signaling | TWEAK-stimulated Fn14 reporter cells, luciferase luminescence, 8 h | inhibition, % at 10 µM | 360,000 compounds, 2% hits | AID 1159606; in the data active means inhibition above about 50%
KKLEB cytotox: CF airway cell cytotoxicity counter-screen; KKLEB CF airway cells viability, ATPlite luminescence, overnight; stronger effect = lower value; cells stimulated with P. aeruginosa culture filtrate; activity change (cytotoxicity), % at 5 µM; 360,000 compounds, 0.36% hits; AID 602141;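 active means corrected activity change at or below -50% at 5 µM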
HIF-2a block: HIF-2a inhibition. 786-0 RCC cells HIF-2a reporter, luciferase luminescence, overnight. inhibition, % at 18.8 µM. 360,000 compounds, 0.72% hits. AID 624352;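 active means inhibition of the luminescence signal of 40% or more relative to plate controls, in a single-dose primary screen at 18.75 µM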
TROY signal inh: TROY signaling inhibition | Q293 LMP1-TROYcd NF-kB luciferase reporter, 4 h | inhibition, % at 10 µM | 360,000 compounds, 0.98% hits | AID 1347056;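 active means compounds whose plate-normalised and pattern-corrected inhibition of the luciferase reporter signal at the single screening dose is 50% or more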
Peg3 prom inh-2: Peg3 promoter inhibition confirmation; 1,300 compounds, 84% hits; HeLa PEG-Prom luciferase reporter, luminescence, overnight; AID 602417; shares compounds with Peg3 prom inh-1; inhibition, % at 20 µM;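 active means at 20 µM dose, 40% or more inhibition averaged across four replicates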
Starred values were filed as active, the others as inactive; . = no result given.

SMILES | Peg3 prom inh-1 | CF NFkB block | TWEAK-Fn14 inh | KKLEB cytotox | HIF-2a block | TROY signal inh | Peg3 prom inh-2
O=C(Nc1ncc([N+](=O)[O-])s1)c1ccc2c(c1)OCO2 | 70.2* | 46.4 | 102.5* | -11.0 | 61.0* | 83.6* | 63.9*
NS(=O)(=O)c1ccc(CCNCc2cc(Cl)ccc2OCc2ccccc2)cc1 | 9.8 | 18.9 | 2.6 | 0.6 | 6.6 | 14.2 | .
Nc1ncnc2c1ncn2[C@@H]1O[C@H](CNCc2ccccc2OCC(=O)N2CCCCC2)[C@@H](O)[C@H]1O | -4.4 | 1.2 | -3.9 | 2.6 | 2.6 | -24.1 | .
Cc1cc(S(=O)(=O)c2ccc(Cl)cc2)nc(S(=O)(=O)c2ccc(Cl)cc2)c1C#N | 112.8* | 87.5* | 77.0* | -93.4* | 89.0* | 57.3* | 96.7*
Cc1cccc2c(SCC(N)=O)nc(-c3ccccc3)nc12 | 50.9* | -3.7 | -11.8 | -0.3 | 10.3 | -14.3 | 32.9
Cc1ccc(-c2cc3c(N=O)c4ccccc4c-3n[nH]2)cc1 | 59.4* | -22.5 | 102.9* | -81.2* | 68.0* | 88.1* | 69.2*
COc1ccc(C)cc1Nc1n[n+](-c2ccccc2)c(-c2ccc(N(C)C)cc2)s1 | 61.6* | 23.1 | 16.6 | 3.6 | -32.3 | 7.5 | 50.0*
Cc1ccc(-c2cc(=O)c3ccccc3[nH]2)cc1 | -92.5 | 4.0 | 0.0 | -2.2 | -168.3 | -61.9 | .
COc1cccc(N2CCN(C(=O)c3cc4c(s3)CCCCC4)CC2)c1 | -133.8 | 14.5 | -22.7 | -9.1 | -154.9 | 18.8 | .
COc1cccc(/C=C2/Sc3ccc(C(=O)NCCCN4CCCC4)cc3NC2=O)c1 | 78.1* | -12.4 | -14.6 | -3.4 | 6.5 | -33.8 | 93.6*
CCN(CC)CCCCNc1ncc2cc(-c3cc(OC)cc(OC)c3)c(NC(=O)NC(C)(C)C)nc2n1 | 74.3* | 22.8 | -6.8 | -28.1 | -8.6 | 5.5 | 77.0*
CC(C)COC(=O)N1CCCC(c2cc(C(=O)Nc3ccccc3Cl)no2)C1 (stereo not given) | -32.8 | 9.8 | -11.4 | -4.7 | -53.7 | -21.5 | .
CCc1ccc(O)c(CNCCNCc2cc(CC)ccc2O)c1 | 90.5* | -3.4 | 14.2 | -27.4 | 27.8 | 5.2 | 92.0*
COc1ccc(CC(=O)N2CCOCC2)cc1OC | 10.9 | 6.4 | 12.0 | -11.9 | 5.7 | -0.5 | .
Cn1c(=O)c([N+](=O)[O-])c(NC2CCS(=O)(=O)C2)c2ccccc21 (stereo not given) | 11.1 | 4.2 | 15.6 | 2.6 | 10.1 | -4.4 | .
O=C(CN(CCc1ccccc1)Cc1ccccc1)Oc1ccccc1P(=O)(O)O | 9.0 | -16.1 | 29.2 | 1.9 | 7.3 | -6.0 | .
CC(C)C(C(=O)NC1CCCC1)N1CCN(c2ncccc2C#N)CC1 (stereo not given) | . | . | . | . | 12.1 | . | .
CCN(C(=O)CSc1nc2n[nH]c(C)c2c(=N)n1-c1ccc(Cl)c(C)c1)c1cccc(C)c1 | 71.8* | 26.8 | 28.0 | 6.0 | 17.8 | 42.8 | 49.1*
O=C(Nc1ccc(F)c(Cl)c1)N1CCCCCC1 | -123.8 | 17.2 | -9.0 | 11.3 | -143.2 | -39.7 | .
Cc1cccc(N=C2Sc3nc4c(C)c(C)ccc4cc3CN2CCN2CCOCC2)c1 | 55.0* | -0.4 | 6.9 | -4.9 | -14.0 | -2.6 | 56.7*
COc1ccc(NC(=O)c2cc(-c3ccccn3)nc3ccccc23)cc1S(=O)(=O)N(C)C | 61.3* | 24.5 | 16.9 | 5.8 | -2.5 | 13.1 | 54.5*
C[C@@H]1CN([C@@H](C)CO)C(=O)CCCn2nncc2CO[C@H]1CN(C)S(C)(=O)=O | -5.2 | -20.5 | -3.7 | 5.0 | 7.7 | 7.8 | .
CC(=O)Nc1cccc(-c2cc(NC=O)c3ncc(-c4ccc(C(C)=O)cc4)n3c2)c1 | 54.2* | 27.5 | 20.4 | -33.8 | -4.9 | 24.6 | 55.8*
O=C(Nc1ccc([N+](=O)[O-])cc1)C(=O)Nc1cccc(C(=O)O)c1 | 64.2* | -25.8 | -15.2 | 12.4 | 79.5* | -29.4 | 68.4*
Cc1ccc(-c2nnc(N3CCN(c4ccccn4)CC3)c3ccccc23)cc1 | 76.6* | 32.8 | 49.1 | -9.1 | 22.1 | 54.2* | 83.8*
SMILES | Peg3 prom inh-1 | CF NFkB block | TWEAK-Fn14 inh | KKLEB cytotox | HIF-2a block | TROY signal inh | Peg3 prom inh-2
CN1CCC2(CC1)N=C(c1ccc(F)cc1)C(=S)N2C(=O)c1ccc(C(C)(C)C)cc1 | 69.8* | 1.1 | 20.9 | 0.5 | -12.4 | 18.7 | 84.2*
COc1cc2c(oc(=O)c3cc(C)cc(OC)c32)c2c(C3OC(C)C(O)C(C)(O)C3O)ccc(O)c12 (stereo not given) | 100.5* | 22.2 | -2.9 | 9.4 | 57.6* | 10.6 | 99.0*
CC(C)N(C(=O)[C@H]1CC(CC(=O)NCc2cccc(C(F)(F)F)c2)C(=O)N2CCc3c([nH]c4ccccc34)[C@]12C)C(C)C (stereo not given in full) | 68.3* | 24.0 | 38.5 | -11.2 | 9.6 | 23.3 | 21.9
CC(C(=O)NC1CCCC1)N(C(=O)Cn1nnc(-c2ccc(F)cc2)n1)c1ccccc1F (stereo not given) | 57.1* | 4.0 | 27.8 | -11.2 | 4.4 | 28.7 | 49.9*
C=CC[C@H](CC(=O)N[C@H](CO)Cc1ccccc1)C(=O)N[C@@H](COC(=O)[C@H](CC=C)CC(=O)OC(C)(C)C)Cc1c[nH]c2ccccc12 | 33.0 | 10.7 | 22.2 | 3.1 | 0.2 | 31.4 | .
CCOC(=O)COc1ccc2nsnc2c1 | -2.3 | -2.6 | -2.0 | 9.1 | 15.5 | -4.0 | .
CCCCn1cnc2c(SCc3ccccc3F)nc(N)nc21 | -158.0 | -1.2 | 12.8 | -9.4 | -191.9 | -33.9 | .
CN(C)CCNc1ncnc2c1ncn2[C@H]1CN(Cc2ccc(-c3ccccc3)cc2)C[C@@H](CO)O1 | 79.9* | 10.1 | 11.7 | -5.2 | -2.9 | 14.3 | 74.8*
CCNc1nc(N)nc(-c2cc(Cl)ccc2O)n1 | 100.6* | 88.3* | 64.5* | -48.9 | -185.0 | 1.2 | -22.9
CC(=O)Nc1ccc(NC(=O)C2CCN(S(C)(=O)=O)CC2)cc1 | 5.8 | -8.8 | -3.7 | 8.8 | 12.2 | 0.8 | .
COc1ccc(CC(N)c2csc(NC(=O)Nc3ccccc3C(C)(C)C)n2)cc1 (stereo not given) | 87.0* | 0.1 | -0.9 | -4.5 | -5.0 | -4.9 | 76.5*
CCCOc1ccc(C(=O)C(c2ccccc2)N2CCOCC2)cc1 (stereo not given) | 8.4 | 18.6 | -11.4 | -13.8 | 1.9 | -7.0 | .
O=C(O)C1CCCC2CN3CCc4c([nH]c5ccccc45)C3C(O)C21 (stereo not given) | 29.7 | -0.5 | 0.5 | -3.4 | 5.8 | 3.6 | .
COc1cc(OC)cc(-c2c(-c3cccs3)c3cc(-c4ccc(N(C)C)nc4)ccc3n2C)c1 | 52.0* | 16.8 | -46.4 | -9.8 | 8.5 | -1.9 | 24.6
O=C(c1ccoc1)N1CCN(c2cc(-c3cccnc3)nc3cc(-c4cccc(Cl)c4)nn23)CC1 | 54.1* | 4.3 | -0.1 | -1.4 | -5.7 | -4.3 | 28.6
O=C(NC12CC3CC(CC(C3)C1)C2)C1CCCN1C(=O)Nc1ccccc1 (stereo not given) | 11.6 | -15.2 | 8.5 | 6.6 | 10.0 | 9.7 | .
